Assay results: ChEMBL document CHEMBL3433997, “St. Jude Leishmania screening dataset” (2016)

Assays:
Type in all cases: functional
[1] = target: Solute carrier family 2, facilitated glucose transporter member 1 (Homo sapiens) (UniProt P11166); assay: ST_JUDE_LEISH: Cytotoxicity at 2uM final concentration against transgenic Leishmania Mexicana promastigotes LmGLUT1 that are glucose transport deficient and complemented with the human glucose transporter GLUT1. Activity is measured by DNA content using SYBR green in vitro
Sequence of Solute carrier family 2, facilitated glucose transporter member 1 (Homo sapiens) (P11166 whole entry): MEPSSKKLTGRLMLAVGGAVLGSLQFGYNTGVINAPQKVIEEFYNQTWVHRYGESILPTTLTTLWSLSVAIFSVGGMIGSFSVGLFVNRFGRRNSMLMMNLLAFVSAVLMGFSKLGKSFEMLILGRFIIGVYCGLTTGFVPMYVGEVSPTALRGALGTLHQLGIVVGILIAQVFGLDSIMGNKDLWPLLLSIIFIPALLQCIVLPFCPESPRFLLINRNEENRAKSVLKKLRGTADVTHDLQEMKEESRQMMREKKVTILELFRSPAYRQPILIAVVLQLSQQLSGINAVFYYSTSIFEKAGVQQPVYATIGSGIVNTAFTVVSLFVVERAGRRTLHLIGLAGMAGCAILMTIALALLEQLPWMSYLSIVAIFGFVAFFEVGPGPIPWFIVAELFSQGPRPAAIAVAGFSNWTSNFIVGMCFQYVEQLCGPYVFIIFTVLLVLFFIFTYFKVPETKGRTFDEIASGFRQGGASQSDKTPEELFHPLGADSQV

[2] = target: Hexose transporter 1 (Plasmodium falciparum) (UniProt O97467); assay: ST_JUDE_LEISH: Cytotoxicity at 2uM final concentration against transgenic Leishmania Mexicana promastigotes LmPfHT that are glucose transport deficient and complemented with the Plasmodium falciparum hexose transporter. Activity is measured by DNA content using SYBR green in vitro
[3] = target: Glucose transporter (Leishmania mexicana) (UniProt O61059); assay: ST_JUDE_LEISH: Cytotoxicity at 2uM final concentration against transgenic Leishmania Mexicana promastigotes LmGT2 that are glucose transport deficient and complemented with the L. Mexicana glucose transporter 2. Activity is measured by DNA content using SYBR green in vitro

Structure (SMILES) | inhibition [1] [%] | inhibition [2] [%] | inhibition [3] [%]
O=C(Nc1cccc(CN2CCCN(Cc3ccc(F)cc3)CC2)c1)c1cc2ccccc2s1 | -2.26 | -1.55 | -0.88
Nc1ncc(-c2ccc3[nH]ccc3c2)c2ccc(-c3ccncc3)cc12 | 10 | 10.2 | 9.5
COc1ccccc1CCNc1nc(C)cc(NCCC(=O)Nc2ccccc2)n1 | 1.82 | 2.34 | 1.43
Cn1nc(-c2cccc(CN[C@@H]3CCc4ccc(O)cc43)c2)c2cnc(NC3CCCC3)nc21 | 4.2 | 3.87 | 4.68
COc1ccccc1-c1sccc1C(=O)NC1(c2cc(Cl)cc(Cl)c2)CCCC1 | 1.22 | 0.95 | 4.85
CC(C)[C@H](NC(=O)c1ccc(O)c(-c2cccc(C(F)(F)F)c2)c1)C(=O)NCCN1CCCCC1 | -0.28 | -0.52 | 0.62
N#Cc1cccc(CN(Cc2ccc(Cl)c(Cl)c2)S(=O)(=O)c2cccc([N+](=O)[O-])c2)c1 | 2.24 | -0.37 | 4.05
Cc1cc(=O)c(-c2ccc(OCCSc3ccc(C(F)(F)F)cn3)cc2)c(C)[nH]1 | 2.89 | 5.13 | 2.2
CNC(=O)CSc1nnc(-c2ccc(C)cc2)c(-c2ccc(C)cc2)n1 | 2.46 | 2.74 | 1.88
COc1ccc(Oc2ccc(Nc3ccnc4ccc(C(F)(F)F)cc34)cc2)cc1OC | 7.8 | 6.26 | 12.3
COc1ccc2nccc(N(C)CC3(O)CCC(NCc4ccc5c(n4)NC(=O)CS5)CC3)c2n1 (configuration not stated) | 3.69 | 3.78 | 1.23
Cc1noc(C)c1S(=O)(=O)N(C)Cc1ccc(-c2ccc(Cl)cc2)o1 | 1.57 | 1.24 | -2.43
O=C1C(C2CCC(c3ccc(Cl)cc3)CC2)=C2OCC3COC2(O3)c2ccccc21 (configuration not stated) | 1.13 | 0.99 | -0.99
Cc1ccc2nc(N(CCCn3ccnc3)C(=O)C=Cc3cccs3)sc2c1 | 0.75 | 1.84 | -2.73
